The list is not random: actives were taken first. Their share in the collection is about 2.3%.
CHO-K1 Ca ag – nonselective activator or artifact in parental CHO-K1 cells; Fluo-8 calcium fluorescence; scaled to maximal ATP response, vehicle zero; activation, % at 3 µM; actives 0.48% (n = 360,000); AID 602248; in the data active means activation above about 15%;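 further: untransfected CHO-K1 host cells lacking M1 receptor as counterscreen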
M1 ag – activates human CHRM1 receptor; P11229; CHO-K1 hM1, Fluo-8 calcium fluorescence, agonist mode; 0% DMSO, 100% acetylcholine EC100; activation, % at 3 µM; actives 0.33% (n = 360,000); AID 588814;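 active means activation above the run's mean compound activation plus 3 SD, cut at about 16% in these data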;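 further: peak over basal fluorescence ratio within a 140 s kinetic read after compound addition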
Target sequence (P11229 whole entry, looked up): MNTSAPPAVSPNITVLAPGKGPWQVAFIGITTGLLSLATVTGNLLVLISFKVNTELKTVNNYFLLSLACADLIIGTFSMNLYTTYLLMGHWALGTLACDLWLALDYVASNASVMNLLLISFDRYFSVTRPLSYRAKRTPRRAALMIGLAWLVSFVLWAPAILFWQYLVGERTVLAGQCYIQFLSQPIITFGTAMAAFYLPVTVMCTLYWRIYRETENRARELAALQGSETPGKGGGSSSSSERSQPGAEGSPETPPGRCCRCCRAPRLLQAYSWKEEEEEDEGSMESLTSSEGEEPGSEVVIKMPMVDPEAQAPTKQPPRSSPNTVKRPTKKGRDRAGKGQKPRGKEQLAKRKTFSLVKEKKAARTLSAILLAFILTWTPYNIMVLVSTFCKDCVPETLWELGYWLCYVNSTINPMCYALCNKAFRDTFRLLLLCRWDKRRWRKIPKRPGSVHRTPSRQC
M1 PAM – human CHRM1 positive allosteric modulation. P11229. CHO-K1 hM1, Fluo-8 calcium fluorescence, ACh EC20; 0% = ACh EC20, 100% = maximal ACh. activation, % at 3 µM. actives 0.088% (n = 360,000); in the data active means activation above about 19%, passing the limit was not always enough
CHRM1 antagonist – human CHRM1 antagonism | CHO-K1 hM1, Fluo-8 calcium fluorescence, ACh EC80 antagonist | inhibition, % at 3 µM | actives 1.3% (n = 360,000);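 active means percent inhibition above its own plate's cutoff, namely the mean of that plate's compound wells plus 3 SD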;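 further: peak over basal fluorescence ratio during 140 s after agonist addition; 0% = ACh EC80 plus DMSO and 100% = DMSO alone without agonist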
M1 PAM parental – M1 PAM counterscreen hit in parental CHO-K1 cells; ATP EC20, Fluo-8 calcium fluorescence; 0% at ATP EC20, 100% at ATP max; activation, % at 3 µM; AID 602247; actives 0.02% (n = 360,000);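 active means activation above the run cutoff, the mean activation of all test compounds plus 3 SD, cut at about 40% in these data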;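 further: peak over basal fluorescence ratio in a 140 s read after ATP addition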
CHO-K1 Ca antag – nonselective inhibitor or artifact in parental CHO-K1 cells | inhibition, % at 3 µM | AID 602250 | actives 0.6% (n = 360,000) | ATP-induced calcium, Fluo-8 fluorescence;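 active means inhibition above a per-plate cutoff, the plate's mean sample inhibition plus 3 SD, cut at about 24% in these data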;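 further: 0% = DMSO plus EC80 ATP and 100% = DMSO alone without ATP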
Active calls of the source: *; . = no result given.

SMILES	CHO-K1 Ca ag	M1 ag	M1 PAM	CHRM1 antagonist	M1 PAM parental	CHO-K1 Ca antag
O=C(Nc1ccc(Cl)c(C(F)(F)F)c1)C1Cc2c(-c3ccc4c(c3)OCO4)ccnc2O1 (centres undefined)	1.3	-3.3	-4.4	0.1	15.2	-6.1
Cc1cccc(NC(=S)N2CCN(Cc3ccccc3)CC2)c1C	14.1	23.4*	-0.9	2.7	14.5	8.9
CC(=O)Nc1ccc(/C(C)=N/Nc2nc(Nc3cccc4ccccc34)nc(N3CCOCC3)n2)cc1	12.5	18.0*	2.9	10.8	10.9	10.2
CC(=O)c1cc2c(cc1NC(=O)CSc1nnc(C3CC3)n1C)OCO2	0.1	-5.4	-0.6	0.9	7.2	0.9
Cc1cc([N+](=O)[O-])nn1Cc1ccc(C(=O)N/N=C/c2ccc(O)cc2O)cc1	0.7	-2.2	3.0	-6.6	22.2	-8.0
CC(CN1CCCCC1)OC(=O)C(C)(c1ccccc1)c1ccccc1 (centres undefined)	0.6	-4.0	-20.7	88.7*	19.1	-6.5
CC(C)CN1C(=O)c2ccc(C(=O)Nc3ccncc3)cc2C1=O	17.7*	1.5	-7.4	9.0	-0.4	-16.2
Cc1ccc(NN2C(=O)C=C(c3ccc(Cl)cc3)C2=O)cc1	4.7	7.2	-1.5	29.3	4.5	30.6*
CC(C)(C)n1nnnc1C(c1ccccc1)N1CCN(c2ncccc2C(F)(F)F)CC1 (centres undefined)	5.1	.	.	.	7.0	-7.9
Cc1ccc(N(Cc2ccco2)C(=O)c2ccc(N3CCCCC3)c([N+](=O)[O-])c2)cc1	-1.0	-3.7	-6.0	7.1	-14.8	25.1*
CC(C)(C)CC(C)(C)SSc1n[nH]c(=S)s1	0.0	0.4	17.1	-22.9	2.9	-3.9
C(#Cc1ccccc1)C[N+]1(CC#Cc2ccccc2)CCCCC1	-0.7	-14.3	-36.0	59.6*	0.8	4.2
COC(=O)c1ccc(CN2CCN(CC(C)C)C(CCO)C2)cc1 (centres undefined)	0.9	-7.6	-16.8	35.4*	25.2	-10.7
Cc1cn([C@H]2C[C@H](O)[C@@H](/C=C/C(=O)NCCN3CCCCC3)O2)c(=O)[nH]c1=O	0.6	-6.3	6.1	-26.6	15.1	-7.5
Cc1ccc(NC(=O)c2sc3ncn(CC(=O)N4CCN(c5ccccn5)CC4)c(=O)c3c2C)cc1Cl	5.4	0.9	-22.6	63.1*	-4.9	-11.8
COc1ccc(CCn2c(N)cc(=O)[nH]c2=O)cc1OC	-0.2	0.1	-13.6	28.2*	-14.1	21.5
CN1C(=O)/C(=C/c2ccccc2OCc2cccc(F)c2)N(C)C1=S	1.0	-4.8	-21.8	99.6*	23.4	-10.2
O=c1c2c(nc3n1CCCCC3)-c1ccccc1CC21CCCC1	-0.1	-9.2	-33.1	30.9*	9.8	-24.8
CC(C)(C)OC(=O)NCCCCCNC(=O)c1nc[nH]c1C(=O)NCc1ccc(CNC(=O)OC(C)(C)C)cc1	15.5*	6.0	-29.7	67.8*	-10.6	14.5
C[C@@]12C(=O)Nc3cc(Cl)ccc3C(=O)N1[C@H]1c3cc(Cl)ccc3OC[C@@H]1[C@@H]2c1ccccc1	-0.4	-4.6	-0.6	-4.3	8.8	-10.8
Nc1cc(=O)[nH]c(SCC(=O)c2ccc(F)cc2)n1	1.0	-4.6	-0.9	3.4	-9.4	8.6
CC(C)OCCCNC(=O)C(Cc1ccccc1)NS(=O)(=O)c1ccc2c(c1)CCC(=O)N2 (centres undefined)	1.0	-1.8	5.1	-15.8	3.6	-13.5
O=C(CSc1cccc2cccc(Cl)c12)NCc1cccs1	2.3	-10.0	2.4	0.3	13.2	-5.2
Cc1ccc(C)c(NC(=O)Nc2ccc3c(c2)OCO3)c1	-0.1	-3.8	12.2	-16.2	-15.3	29.2*
COc1ccc(/C=C\C(=O)O[C@@H]2C(O)C(O[C@@H]3OC(C)[C@H](O[C@@H]4OCC(O[C@H]5O[C@H](CO)[C@@H](O)C(O)C5O)C(O)C4O)C(O)C3O)[C@H](OC(=O)[C@]34CCC(C)(C)C[C@@H]3C3=CCC5[C@@]6(C)CC(O)C(O[C@@H]7OC(CO)C(O)[C@H](O)[C@H]7O)[C@@](C)(C(=O)O)C6CC[C@@]5(C)[C@]3(CO)CC4)O[C@H]2C)cc1 (some centres undefined)	90.1*	95.2*	-36.5	84.7*	-19.9	71.2*
SMILES	CHO-K1 Ca ag	M1 ag	M1 PAM	CHRM1 antagonist	M1 PAM parental	CHO-K1 Ca antag
Fc1ccc(/C=C2\CCCC3=C2Nc2ncnn2C3c2ccc(F)cc2)cc1 (centres undefined)	5.4	1.9	-8.3	31.7*	3.3	19.2
Oc1ccc(N=Nc2ccc3c(c2)OCCO3)c2ncccc12	17.1*	11.9	-12.4	32.2*	-2.8	22.4
O=C(Nc1ccc(Cl)cc1)N1CCN(c2ccc3nnc(-c4ccc(F)cc4)n3n2)CC1	-0.6	-14.9	-31.0	41.5*	-2.8	-20.8
CCN1/C(=C/C=C/C=C/C=C/c2sc3ccccc3[n+]2CC)Sc2ccccc21	-0.3	-8.0	-1.6	0.3	10.7	-7.7
Cc1cc(N2CCCC2)ccc1NC(=O)COc1cccc(C(F)(F)F)c1	6.9	-3.4	-15.2	14.5	-5.2	-10.7
CN1C(=O)/C(=C/c2ccccc2OCc2ccc(F)cc2)N(C)C1=S	-0.8	-10.1	-22.5	100.2*	-3.9	-0.9
FC(F)Oc1ccc(NC(=S)NCc2ccccc2)cc1	3.4	-4.5	-11.2	12.5	-13.7	27.6*
COc1ccc(NS(=O)(=O)c2cc(NS(=O)(=O)c3cc(C(=O)O)ccc3OC)ccc2C)cc1	-0.4	-3.7	6.2	-8.1	10.0	-13.3
CCN1C(=O)/C(=C\N2CCCCCC2)SC1=S	0.7	-4.4	-23.1	98.8*	-8.6	9.7
O=C(O)c1cn2c3c(ccc(Cl)c3c1=O)OCC2	0.5	0.5	26.0*	-28.2	6.8	-8.5
CCCCn1c(-c2csc3c2CCC(C)C3)n[nH]c1=S (centres undefined)	1.1	-7.6	-21.0	47.3*	21.6	-16.3
Cc1nc2ccccc2n1Cc1ccccc1Br	23.2*	1.9	-11.5	9.9	-8.6	15.0
O=c1[nH]c2cc3c(cc2cc1CN(Cc1ccco1)C(=S)NCCCN1CCOCC1)OCCO3	0.8	-12.6	8.3	-4.3	13.8	-1.8
Cc1cccnc1CN1CCN(C(=O)c2cc(COc3ccc4ncccc4c3)on2)CC1	14.9	-2.9	-3.7	17.6	3.7	18.3
S=C(NCCc1ccccc1)Nc1ccccc1Cl	-0.3	-11.2	-0.6	-6.7	8.3	-3.5
CC(NCCCOc1cccc2ccccc12)c1ccccc1 (centres undefined)	28.3*	3.0	8.7	-6.0	11.1	4.8
N#C/C(=C\C=C\c1ccccc1)C(=O)NCc1ccco1	5.1	3.1	3.3	4.1	12.6	-1.6
Cc1sc2ncnc(NCC(c3ccco3)N(C)C)c2c1C (centres undefined)	0.1	-4.3	-18.2	38.4*	-6.5	13.9
Cc1ccc2nc(SCC(=O)Nc3cccc([N+](=O)[O-])c3)[nH]c2c1	16.0*	-4.8	0.9	5.0	10.9	-1.2
